The values that follow come from PubChem BioAssay (NCATS).

Where “and” joins values, the source holds several entries; their conditions need not be identical. Equal values may be shown once. Unmarked numbers belong to inactive results. Inconclusive results are not listed. A structure can be active in one record and inactive in another. Calls of active or inactive are those of the source. Unless noted, calls come from the whole dose curve; as a rule, active = well fitted curve in the direction sought with a large enough effect; inconclusive = small, poorly fitted or top-dose-only effect, or another doubt; inactive = no such curve, though single readings can be large; an effect the other way counts as inactive or inconclusive.

In one experiment the test system is Hek293T. The experiment in a line: Primary qHTS to identify gynecologic anti-cancer compounds using libraries of approved drugs and bioactive compounds (AID 1345084). Note: nearly all actives have a fitted effect of over 55% in size. Note: potency is the fitted concentration of half-maximal effect. The conditions noted are these: Gynecologic cancer cell panel viability, ATPlite luminescence, 48 h, control line for the selectivity index; series mostly up to 57.5 µM. The procedure, abridged: (§1)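 Five-point cytotoxicity, 48 h drug exposure at 37 C, 5% CO2, on cells seeded 16 h beforehand. ATP content read by ATPlite luminescence.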

The subject of another experiment is JEG-3. Described as above. Conditions: Gynecologic cancer cell panel viability, ATPlite luminescence, 48 h; series mostly up to 57.5 µM. The procedure, abridged:
as §1

In another experiment the test system is PA-1. Described as above. Conditions: Gynecologic cancer cell panel viability, ATPlite luminescence, 48 h; series mostly up to 57.5 µM. In outline:
as §1

A further experiment relates to SKOV3. The experiment is described as above. The conditions noted are these: Gynecologic cancer cell panel viability, ATPlite luminescence, 48 h; series mostly up to 57.5 µM. In outline:
as §1

A further experiment relates to Tov-21-G. The experiment is described as above. Conditions: Gynecologic cancer cell panel viability, ATPlite luminescence, 48 h; series mostly up to 57.5 µM. The procedure, abridged:
as §1

The next experiment has as its system Tov112D. The description is as above. The conditions noted are these: Gynecologic cancer cell panel viability, ATPlite luminescence, 48 h; series mostly up to 57.5 µM. The procedure, abridged:
as §1

Experiment [1] deals with Nuclear receptor subfamily 1 group I member 2 (Rattus norvegicus) (UniProt Q9R1A7). The experiment in a line: qHTS assay for small molecule activators of the rat pregnane X receptor (rPXR) signaling pathway (AID 651751; call rule not given here; note: 0% is about no effect). The conditions noted are these: rPXR reporter cells, luciferase (One-Glo), 24 h.
Sequence of Nuclear receptor subfamily 1 group I member 2 (Rattus norvegicus) (Q9R1A7 whole entry, looked up): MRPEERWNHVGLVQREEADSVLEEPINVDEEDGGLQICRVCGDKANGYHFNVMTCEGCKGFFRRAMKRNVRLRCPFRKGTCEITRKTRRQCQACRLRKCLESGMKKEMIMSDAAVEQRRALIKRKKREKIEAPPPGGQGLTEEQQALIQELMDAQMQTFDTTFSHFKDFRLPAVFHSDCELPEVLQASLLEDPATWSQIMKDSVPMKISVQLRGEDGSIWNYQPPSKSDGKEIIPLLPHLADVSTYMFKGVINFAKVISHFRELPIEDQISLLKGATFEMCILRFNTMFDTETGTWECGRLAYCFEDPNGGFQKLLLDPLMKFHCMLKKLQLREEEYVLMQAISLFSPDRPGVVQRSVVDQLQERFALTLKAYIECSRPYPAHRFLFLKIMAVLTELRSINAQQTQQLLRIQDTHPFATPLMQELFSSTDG
The next experiment concerns OV90. The experiment in a line: Primary qHTS to identify gynecologic anti-cancer compounds using libraries of approved drugs and bioactive compounds (AID 1345084). Note: nearly all actives have a fitted effect of over 55% in size. Note: potency is the fitted concentration of half-maximal effect. Conditions: Gynecologic cancer cell panel viability, ATPlite luminescence, 48 h; series mostly up to 57.5 µM. In outline:
as §1

Experiment [2] in a line: Drug repurposing screens with cells derived from glioblastoma tumor samples (AID 1345199). For activity, negative = cell killing: % is set by controls: 0 for no effect and ±100 for the full control effect. Note: nearly all actives have a fitted effect of over 40% in size. Note: potency is the fitted concentration of half-maximal effect. Conditions: GBM patient neurospheres viability, ATP luminescence, 48 h. In outline: (§2)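 Primary testing used CD133+ neurospheres from four GBM patients, seven concentrations, 48 h exposure and ATP-based viability; confirmation added three slower-growing patient lines.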
Experiment [3] is described as follows: qHTS assay for small molecule activators of the human pregnane X receptor (PXR) signaling pathway (AID 720659; call rule not given here; note: 0% is about no effect).
Another experiment concerns astro. The experiment in a line: Drug repurposing screens with cells derived from glioblastoma tumor samples (AID 1345199). For activity, negative = cell killing: % is set by controls: 0 for no effect and ±100 for the full control effect. Note: nearly all actives have a fitted effect of over 40% in size. Note: potency is the fitted concentration of half-maximal effect. Conditions: viability, ATP luminescence, 48 h; series mostly up to 45.9 µM. The procedure, abridged:
as §2

The mark [4] stands for this setting: at 45.9 µM (top of the series), tumour line D.
The mark [5] stands for this setting: at 46 µM (top of the series), tumour line A.
Where [6] appears, read: at 45.9 µM (top of the series), tumour line B.
Where [7] appears, read: at 46.1 µM (top of the series), tumour line C.
[8] abbreviates: at 20 µM (top of the series), tumour line C.
Where [9] appears, read: at 21.2 µM (top of the series), tumour line B.
Where [10] appears, read: at 21.2 µM (top of the series), tumour line D.

With `CC1(COc2ccc(CC3SC(=O)NC3=O)cc2)CCCCC1` (stereo unspecified), the Potency result with Hek293T, with JEG-3, with PA-1, in the experiment with SKOV3, in the experiment with Tov-21-G and in the experiment on Tov112D was “inactive” throughout. The max response in experiment [1] is 13.5%.

For `CC(=O)OC[C@H]1O[C@@H](n2ncc(=O)[nH]c2=O)[C@H](OC(C)=O)[C@@H]1OC(C)=O`, the Potency result with Hek293T, with JEG-3, in the experiment with OV90, in the experiment on SKOV3 and in the experiment with Tov112D was “inactive” in each case. For the same compound, the activity, negative = cell killing in experiment [2] (setting [4]) is -20.8%; in [2] (setting [5]), -30.4%.

In the case of `COc1cc([C@H]2Oc3cc([C@H]4Oc5cc(O)cc(O)c5C(=O)[C@@H]4O)ccc3O[C@@H]2CO)ccc1O`, the Potency entry with Hek293T, in the experiment on JEG-3, in the experiment on OV90, in the experiment on SKOV3, in the experiment with Tov-21-G and in the experiment with Tov112D was “inactive” throughout. The activity, negative = cell killing is -0.835% in experiment [2] (setting [6]), -13.1% in [2] (setting [4]) and -7.07% in experiment [2] (setting [7]). Further, the compound was classed as inactive in experiment [3].

In the case of `CN1CCN(C2=Nc3cc(F)ccc3Cc3ccccc32)CC1`, the Potency result in the experiment with Hek293T, in the experiment on JEG-3, with PA-1, in the experiment on SKOV3, in the experiment on Tov-21-G and in the experiment on Tov112D was “inactive” each time. The Potency entry in the experiment on astro is “inactive”.

As for `O=C(Oc1cccc2cccnc12)c1ccccc1`, the Potency entry in the experiment with Hek293T, with JEG-3, with OV90, with Tov-21-G, with Tov112D and in the experiment on astro was “inactive” each time. Further, the activity, negative = cell killing in experiment [2] (setting [6]) was -24.1%; in experiment [2] (setting [4]), -26.2%; in experiment [2] (setting [7]) it was -9.14%.

On to `CC(CNC1CCCCC1)OC(=O)c1ccccc1` (stereo unspecified), for which the Potency result in the experiment with Hek293T, in the experiment on JEG-3, in the experiment on PA-1, in the experiment with SKOV3, in the experiment on Tov-21-G and in the experiment with Tov112D was “inactive” each time. For the same compound, the Potency entry in the experiment with astro is “inactive”. In addition, the activity, negative = cell killing in [2] (setting [8]) was 10.5%; in experiment [2] (setting [9]), -8.26%; in [2] (setting [10]), -19.5%.

Take `C#C[C@]1(O)CC[C@H]2[C@@H]3CCC4=CC(=O)CC[C@@H]4[C@H]3CC[C@@]21CC`: the Potency entry with Hek293T, in the experiment with JEG-3, with OV90, with SKOV3, in the experiment with Tov-21-G and in the experiment on Tov112D was “inactive” each time. In addition, the Potency result in the experiment on astro was “inactive”. Further, the activity, negative = cell killing was -8.91% in experiment [2] (setting [6]), -3.36% in experiment [2] (setting [4]) and 6% in experiment [2] (setting [7]).

Regarding `C[C@@]12C(=O)OC(=O)[C@]1(C)C1CCC2O1`, the Potency is 10 µM (active) in the experiment with Hek293T; 11.2 µM (active) in the experiment on JEG-3; 3.16 µM (active) with OV90; 8.91 µM (active) in the experiment on SKOV3; 8.91 µM (active) in the experiment with Tov-21-G; 14.1 µM (active) with Tov112D. In the experiment with astro, the Potency was 631 nM (active).

With `CCc1nn(CCCN2CCN(c3cccc(Cl)c3)CC2)c(=O)n1CCOc1ccccc1`, the Potency result in the experiment with Hek293T, in the experiment on JEG-3, in the experiment on SKOV3, in the experiment with Tov-21-G and in the experiment on Tov112D was “inactive” in each case. Further, the results for the activity, negative = cell killing in experiment [2] (setting [6]) and in experiment [2] (setting [7]) were -29% and -17.6%, respectively. For the same compound, the Potency was 7.94 µM (active) and 10 µM (active) in experiment [2] (tumour line A); 15.8 µM (active) and 11.2 µM (active) in experiment [2] (tumour line D); 35.5 µM (active) and 25.1 µM (active) in the experiment on astro.

Turning to `O=C1OC(CN2CCOCC2)CN1/N=C/c1ccc([N+](=O)[O-])o1` (stereo unspecified), the Potency entry with Hek293T, with JEG-3, with PA-1, with SKOV3, with Tov-21-G and in the experiment with Tov112D was “inactive” in each case. The Potency entry with astro is “inactive”. The activity, negative = cell killing in experiment [2] (setting [8]) was -25.2%; in experiment [2] (setting [9]), 2.66%; in experiment [2] (setting [10]), -3.22%.

As for `CCOc1ccccc1OCCN[C@H](C)Cc1ccc(OC)c(S(N)(=O)=O)c1`, the Potency result in the experiment with Hek293T, in the experiment on JEG-3, in the experiment with PA-1, with SKOV3, in the experiment on Tov-21-G and with Tov112D was “inactive” each time. Further, in the experiment with astro, the Potency entry is “inactive”. The activity, negative = cell killing in experiment [2] (setting [6]) is -15.7%; in [2] (setting [4]), -16.9%; in experiment [2] (setting [7]), -16.6%. In experiment [2] (tumour line A), the Potency was 35.5 µM (active).

Consider `O=S(=O)(O)c1ccc(O)cc1`, for which the Potency entry in the experiment with Hek293T, in the experiment on JEG-3, in the experiment on PA-1, in the experiment on SKOV3, with Tov-21-G and in the experiment with Tov112D was “inactive” each time. The activity, negative = cell killing is -17.6% in experiment [2] (setting [6]), -11% in [2] (setting [4]) and -1.85% in experiment [2] (setting [7]).

`CCCCC(CC)CN1CN(CC(CC)CCCC)CC(C)(N)C1` (stereo unspecified): the Potency entry with Hek293T, in the experiment with JEG-3, in the experiment with OV90, with SKOV3, with Tov-21-G and in the experiment with Tov112D was “inactive” each time. Moreover, in the experiment with astro, the Potency entry was “inactive”. The activity, negative = cell killing in experiment [2] (setting [8]) is -6.58%; in experiment [2] (setting [9]), -11%; in experiment [2] (setting [10]) it was -24%.

Regarding `CCCCc1cc2ccccc2c(OCCN(C)C)n1`, the Potency entry in the experiment with Hek293T, in the experiment with JEG-3, with PA-1, in the experiment on Tov-21-G and in the experiment with Tov112D was “inactive” in each case. Besides, the activity, negative = cell killing in experiment [2] (setting [8]) is -4.36%; in experiment [2] (setting [9]), -17.4%.

Regarding `CC(C)(Cc1c[nH]c2ccccc12)NCC(O)COc1ccccc1C#N` (stereo unspecified), the Potency result in the experiment on Hek293T, in the experiment on JEG-3, with PA-1, in the experiment on Tov-21-G and with Tov112D was “inactive” each time.

`CCOc1ccc(NC(C)=O)cc1`: the Potency entry in the experiment with Hek293T, in the experiment on JEG-3, in the experiment with PA-1, in the experiment on SKOV3, with Tov-21-G and in the experiment with Tov112D was “inactive” in each case. The activity, negative = cell killing in experiment [2] (setting [6]) is 4.81%; in experiment [2] (setting [4]), -8.88%; in experiment [2] (setting [5]), -27%; in [2] (setting [7]), -1.2%. The max response in experiment [1] was 2.72% and -0.111%. Moreover, the call in [3] was inactive.

As for `CN(C)CCC[C@@]1(c2ccc(F)cc2)OCc2cc(C#N)ccc21`, the Potency result in the experiment on Hek293T, in the experiment on JEG-3, in the experiment with PA-1, in the experiment on SKOV3, in the experiment with Tov-21-G and with Tov112D was “inactive” each time. In addition, the activity, negative = cell killing in experiment [2] (setting [6]) is 11.5%; in experiment [2] (setting [4]), -13.7%; in experiment [2] (setting [5]), -29.3%; in [2] (setting [7]) it was 2.89%.

Regarding `CN1CCC(OC(c2ccccc2)c2ccccc2)CC1`, the Potency entry with Hek293T, with JEG-3, with PA-1, in the experiment on SKOV3, in the experiment on Tov-21-G and in the experiment with Tov112D was “inactive” in each case. Moreover, the Potency result in the experiment on astro is “inactive”. Besides, the activity, negative = cell killing in [2] (setting [8]) is 1.79%; in [2] (setting [9]) it was -9.68%. In addition, the Potency in experiment [2] (tumour line A) was 7.08 µM (active).
